TRPML1 inh: qHTS for Inhibitors of the Human Mucolipin Transient Receptor Potential 1 (TRPML1). TRPML1-inducible cells, Ca2+ dye fluorescence, FDSS; hits give low values; inhibition of EC80 agonist-evoked calcium signal. 0.02% of 390,000 active. AID 624415, 2012. Mucolipin-1 (Homo sapiens), Q9GZU1. activity change, negative = inhibition, % (test concentration not listed); in the data active means activity change below about -50%; inconclusive means between about -30% and that limit;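 further: stimulus is agonist 54-4 at its EC80 concentration; on the % scale 0 is the no-effect control and ±100 the full control effect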
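Tet-induced TRPML1-DL cells loaded with Ca8 no-wash calcium dye were read kinetically on FDSS. Compound addition was followed by EC80 agonist 54-4 (4 uM final); inhibition was read over 110 s.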
TRHR agonist: qHTS for Small Molecule Agonists and Allosteric Enhancers of Human TRH Receptor: Primary Screen for Agonists; 0.18% of 360,000 active; Thyrotropin-releasing hormone receptor (Homo sapiens), P34981; TRHR cells, calcium flux fluo-8, FDSS agonist mode; activation, % at 2 µM; in the data active means activation above about 30%; further: 0% is about no effect
Target sequence (P34981 whole entry, looked up): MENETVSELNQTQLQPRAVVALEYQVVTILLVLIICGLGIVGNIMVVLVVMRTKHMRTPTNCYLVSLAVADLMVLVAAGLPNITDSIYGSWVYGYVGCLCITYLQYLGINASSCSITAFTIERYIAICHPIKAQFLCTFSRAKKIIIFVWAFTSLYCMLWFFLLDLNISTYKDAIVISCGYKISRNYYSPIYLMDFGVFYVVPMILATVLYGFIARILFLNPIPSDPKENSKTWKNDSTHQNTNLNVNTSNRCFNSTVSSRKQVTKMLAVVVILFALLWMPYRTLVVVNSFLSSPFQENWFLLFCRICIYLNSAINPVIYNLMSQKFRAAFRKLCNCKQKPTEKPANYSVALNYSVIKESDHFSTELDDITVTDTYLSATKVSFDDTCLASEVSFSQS
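In this calcium-flux screen, cells bearing human TRHR are dye-loaded with fluo-8, baselined for 10 cycles, then exposed to library compounds; positive kinetic calcium responses during the agonist phase mark hits, with TRH as control.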
TRPML1 agonist: qHTS for Agonists of the Human Mucolipin Transient Receptor Potential 1 (TRPML1) | activation, % (no concentration beside the values) | TRPML1-expressing cells, Ca2+ dye fluorescence, FDSS | 0.12% of 410,000 active; in the data active means activation above about 50%; inconclusive means mostly about 30% to 49%; further: 0% is about no effect
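Calcium fluorescence on an FDSS kinetic reader gave the read-out. Tet-induced TRPML1-DL cells were plated overnight, dye-loaded (Ca8 with quencher, 45-90 min, room temperature, dark), then read 110 s after compound addition, and again 110 s after 4uM final 54-4 (EC80).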
TRHR PAM: qHTS for Small Molecule Agonists and Allosteric Enhancers of Human TRH Receptor: Primary Screen for Enhancers. Thyrotropin-releasing hormone receptor (Homo sapiens), P34981. TRHR cells, fluo-8 calcium fluorescence, EC20 TRH enhancement. enhancement, % at 2 µM. 0.66% of 360,000 active. AID 493056, 2011; in the data active means enhancement above about 30%; further: 0% is about no effect
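TRHR-expressing cells loaded with fluo-8 calcium dye were read kinetically (ex 480/em 530) during compound addition, then stimulated with an EC20 of TRH (10 nM final). Enhancement of the Gq-mediated intracellular calcium response was scored.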
PTAP TSG101 blk: qHTS Assay for Iinhibitors of HIV-1 Budding by Blocking the Interaction of PTAP/TSG101; 340,000 tested, under 10 active; Fluorescence polarization, FITC-PTAP peptide / Tsg101 binding; Potency, µM (top dose mostly 115 µM), inactives show top-dose activity change, negative = inhibition, hits mostly inhibitors; Tumor susceptibility gene 101 protein (Homo sapiens), Q99816; AID 493005, 2010; active means well fitted inhibition curve with a large enough effect in the main read-out, with a control signal flat, not every such curve was filed as active; inconclusive means small, poorly fitted or top-dose-only effect, or effect the other way, or a change in a side signal; inactive means no such curve, though single readings can be large or run the other way; further: potency means the concentration at half of the fitted maximal effect; % of control where 0% means no effect
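Tsg101 binding domain (10 uM final) was mixed with compound and a FITC-labeled PTAP peptide (50 nM final) in HEPES pH 7.5 buffer with NaCl, Tween 20, EDTA and TCEP; fluorescence polarization was read after 20 min at r.t.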
* hit, by the source's call; u = inconclusive; x = no result given. Hits are enriched below; roughly 0.81% of the tested compounds scored in any of these assays.

SMILES | TRPML1 inh | TRHR agonist | TRPML1 agonist | TRHR PAM | PTAP TSG101 blk
COc1cc2c(cc1OC)C(C(=O)Nc1ccccn1)C(c1cccnc1)N(C)C2=O (configuration not stated) | -52* | 0 | 1 | 2 | -10%
CC(C)(C)n1ncc2c(=O)n(Cc3ccccc3C#N)cnc21 | -29 | x | 1 | x | x
CC(C)(C)n1nnnc1C(c1ccc(F)cc1)N(Cc1ccc(F)cc1)Cc1ccco1 (configuration not stated) | -27 | 1 | u | -12 | -1%
c1cc2c(cc1Cc1cncc(Cc3ccc4c(c3)OCO4)c1)OCO2 | x | x | -1 | x | x
C=C(C)C1CC=C(C)/C(=N/NC(=O)c2cccc([N+](=O)[O-])c2)C1 (configuration not stated) | -12 | -1 | 1 | 37* | -3%
O=C(CSc1nnc2n(C3CCCC3)c(=O)c3ccccc3n12)N1CCCCCC1 | 37 | 0 | 2 | 1 | -8%
Cc1ccc(SCC(=O)OCC(=O)N(C)CC(=O)Nc2ccc(F)cc2)cc1C | -4 | 0 | 0 | 35* | -1%
COc1ccccc1N1C(=O)C2C(C(=O)c3ccccc3)=NN(c3ccc(Br)cc3)C2C1=O (configuration not stated) | -13 | 20 | 9 | 0 | u
O=C(NC(=S)Nc1ccc(F)cc1)c1ccc2c(c1)OCCO2 | -14 | 1 | 4 | 33* | -4%
CC(C)(C)n1ncc2c(=O)n(Cc3c(F)ccc(F)c3Cl)cnc21 | -5 | x | 3 | x | x
Cc1cccc(Cn2ncc3c4sc(C)cc4n(C)c3c2=O)c1 | x | 0 | x | 8 | x
CC1(C)Cc2c(cnn2-c2ccc(F)cc2)C(NC(=O)CCC(F)(F)F)C1 (configuration not stated) | -19 | 0 | -1 | 3 | -3%
CC(C)(C)NC(=O)C1N(c2cccnc2)C(=O)C2C(C(=O)Nc3ccccc3)C3(C)C=CC21O3 (configuration not stated) | -5 | 1 | 1 | 2 | -9%
O=C(Nc1cccc(Nc2ccccc2)c1)c1cnn2c1NC(=C1CC1)C=C2C(F)F | x | x | -1 | x | x
O=C(Nc1cnn(Cc2ccc(Cl)cc2Cl)c1)c1noc2c1CCc1ccccc1-2 | -14 | 35* | 0 | 5 | x
CCc1cc2cccc(C)c2nc1SCC(=O)Nc1cc(C)on1 | 9 | 0 | 4 | 40* | 0%
COc1ccc(CCNC(=O)C(=O)NCC(c2ccco2)S(=O)(=O)c2ccc(F)cc2)cc1 (configuration not stated) | 11 | 0 | 1 | 36* | x
C/C(=N\NC(=O)CCCNc1ccc(C)cc1)c1ccccn1 | 10 | -1 | -1 | 32* | -2%
c1ccc(Cn2nnnc2C(c2ccccc2)N2CCN(Cc3ccncc3)CC2)cc1 (configuration not stated) | x | x | -1 | x | x
CCOc1ccc(C2CC(c3ccc(OC)cc3)n3ncnc3N2)cc1 (configuration not stated) | 15 | 2 | 3 | 1 | -3%
COc1ccc(C(=O)CSc2nc3ccccc3n2CC(=O)NC(C)(C)C)cc1 | -1 | -1 | 0 | 0 | 0%
CC(C)OC(=O)c1cccc(-c2ccc(C=O)o2)c1 | 7 | 0 | 0 | 36* | 0%
O=C(O)c1cccc(S(=O)(=O)N2CCN(S(=O)(=O)c3ccc4c(c3)OCCO4)CC2)c1 | x | 2 | x | 6 | x
NC(=O)c1ccc(Oc2ccc(Cl)cc2)c([N+](=O)[O-])c1 | 16 | 0 | 3 | 2 | -3%
C=CCn1c(N)cc(=O)nc1SCC(=O)Nc1ccc(C)cc1 | -10 | 0 | 0 | 39* | -6%
COc1ccc(Cl)cc1S(=O)(=O)Nc1cccc(-c2ccc(N3CCOCC3)nn2)c1 | 2 | 0 | -1 | 32* | x

Screening results from PubChem.
